Shown is part of a subset that was picked to be rich in hits.
ERG Ets-DNA blk: qHTS for Small Molecule Inhibitors of the ERG Ets/DNA interaction. Transcriptional regulator ERG (Homo sapiens), P11308. fluorescence polarization, His-ERG Ets domain / labelled DNA. Potency, µM (top dose mostly 76.9 µM), usual class: inhibitors. 370,000 compounds, 0.028% hits. AID 624246, 2012; active means well fitted inhibition curve with a large enough effect in the polarisation, with a control signal flat; inconclusive means small, poorly fitted or top-dose-only effect, or effect the other way, or a change in a side signal; inactive means no such curve, though single readings can be large or run the other way; the % refers to the polarisation;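 further: polarization taken with two DNA probes labelled with fluorescein and Texas red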
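His-tagged ERG Ets domain (1 uM in the protein solution; 300mM KCl, 50mM Tris-HCl, 1mM EDTA, 1mM DTT, pH 7.5) received compound, then a probe mix of 5 nM fluorescein-DNA and 100nM Texas-615-DNA. Fluorescence polarization was read for both dyes.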
PTAP TSG101 blk: qHTS Assay for Iinhibitors of HIV-1 Budding by Blocking the Interaction of PTAP/TSG101. Fluorescence polarization, FITC-PTAP peptide / Tsg101 binding. Potency, µM (top dose mostly 115 µM), most hits filed as inhibitors. 340,000 tested, under 10 active. AID 493005, 2010. Tumor susceptibility gene 101 protein (Homo sapiens), Q99816; active means well fitted inhibition curve with a large enough effect in the main read-out, with a control signal flat, not every such curve was filed as active; inconclusive means small, poorly fitted or top-dose-only effect, or effect the other way, or a change in a side signal; inactive means no such curve, though single readings can be large or run the other way
Target sequence (Q99816 whole entry, looked up): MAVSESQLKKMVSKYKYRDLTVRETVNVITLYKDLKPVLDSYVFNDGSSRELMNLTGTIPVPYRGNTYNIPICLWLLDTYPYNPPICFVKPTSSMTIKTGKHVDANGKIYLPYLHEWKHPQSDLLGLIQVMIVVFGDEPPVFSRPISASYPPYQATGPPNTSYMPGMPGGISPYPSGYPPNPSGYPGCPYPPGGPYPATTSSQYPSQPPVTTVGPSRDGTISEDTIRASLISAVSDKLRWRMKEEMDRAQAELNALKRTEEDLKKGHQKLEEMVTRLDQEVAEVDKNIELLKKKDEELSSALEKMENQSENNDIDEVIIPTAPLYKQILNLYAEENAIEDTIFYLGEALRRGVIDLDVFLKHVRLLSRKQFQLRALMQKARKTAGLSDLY
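Steps: Tsg101 binding domain dispensed (10 uM final), compounds pinned in DMSO, FITC-labeled PTAP-motif peptide added (50 nM final); after 20 min binding at room temperature, polarization measured.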
RGS4 inh: Inhibitors of Regulator of G Protein Signaling (RGS) 4: qHTS; Transcreener GDP fluorescence polarization, RGS4-accelerated GTP hydrolysis; Potency, µM (titrated, usually from 114 µM), usual class: inhibitors; 390,000 compounds, 0.039% hits; AID 504845, 2011; further: nearly all actives have a fitted effect of over 75% in size
Target sequence (P49798 whole entry, looked up): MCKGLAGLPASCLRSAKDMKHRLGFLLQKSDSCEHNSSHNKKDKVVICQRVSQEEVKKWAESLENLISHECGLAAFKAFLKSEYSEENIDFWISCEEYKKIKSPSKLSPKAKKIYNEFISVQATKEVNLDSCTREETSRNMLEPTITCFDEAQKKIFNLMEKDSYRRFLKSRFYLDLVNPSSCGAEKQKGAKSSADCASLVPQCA
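MLSMR compounds (23 nl, pin-transferred) preincubated 10 min at room temperature with a 500nM (2x) first reagent, then RGS4 at 900nM (2x) plus Transcreener GDP mix added; fluorescence polarization (620/688 nm) read before and after 90 min at 30 °C.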
CXXC DNA block: qHTS Fluorescence Polarization Assay for Inhibitors of MLL CXXC domain - DNA interaction; Histone-lysine N-methyltransferase 2A (Homo sapiens), Q03164; MLL-CXXC / FITC-HOXA9 DNA fluorescence polarization; Potency, µM (series often up to 115 µM), actives largely listed as inhibitors; 290,000 compounds, 0.037% hits; active means well fitted inhibition curve with a large enough effect in the polarisation, with a control signal flat, not every such curve was filed as active; inconclusive means small, poorly fitted or top-dose-only effect, or effect the other way, or a change in a side signal; inactive means no such curve, though single readings can be large or run the other way; the % refers to the polarisation
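Purified MLL-CXXC (added from a 7 uM solution) was preincubated 5 min at ambient with pinned compounds in 50 mM Tris-HCl pH 7.5, 50 mM NaCl, 1 mM DTT, 0.05% BSA. Fluorescein-labeled HOX-A9 DNA (50 nM solution) followed, 30 min, then polarization read.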
Menin MLL FP TR: qHTS Assay for Inhibitors Targeting the Menin-MLL Interaction in MLL Related Leukemias: Competition With Texas Red Labeled MLL-derived Mutant Peptide. Potency, µM (doses to about 61.6 µM), hits mostly inhibitors. Menin + Texas Red MLL mutant peptide, fluorescence polarization. O00255. 270,000 compounds, 0.23% hits; active means well fitted inhibition curve with a large enough effect in the polarisation, with a control signal flat, not every such curve was filed as active; inconclusive means small, poorly fitted or top-dose-only effect, or effect the other way, or a change in a side signal; inactive means no such curve, though single readings can be large or run the other way; the % refers to the polarisation
Menin-MLL FL inh: qHTS Assay for Inhibitors Targeting the Menin-MLL Interaction in MLL Related Leukemias: Competition With Fluorescein Labeled MLL-derived Peptide | FP activity change, % at 61.4 µM | Fluorescence polarization, fluorescein-MLL peptide displacement from menin | 290,000 tested, under 10 active; active means well fitted curve in the direction sought with a large enough effect in the polarisation, not every such curve was filed as active; inconclusive means small, poorly fitted or top-dose-only effect, or effect the other way, or a change in a side signal; inactive means no such curve, though single readings can be large or run the other way; the % refers to the polarisation
MLL CXXC FP-Fl: qHTS Fluorescence Polarization (FP) Assay for Inhibitors of MLL CXXC domain - DNA interaction: Fluorescein FP; shares compounds with CXXC DNA block; MLL CXXC-DNA binding, fluorescein FP; Potency, µM (series often up to 345 µM), usual class: inhibitors; 200 compounds, 70% hits; AID 624160, 2012; further: nearly all actives have a fitted effect of over 80% in size
MLL CXXC FP-TR: qHTS Fluorescence Polarization (FP) Assay for Inhibitors of MLL CXXC domain - DNA interaction: Texas Red FP; 200 compounds, 40% hits; Potency, µM (doses to about 345 µM), usual class: inhibitors; shares compounds with CXXC DNA block; MLL CXXC-DNA binding, Texas Red fluorescence polarization; further: nearly all actives have a fitted effect of over 75% in size
MLL CXXC TRF: qHTS Fluorescence Polarization (FP) Assay for Inhibitors of MLL CXXC domain - DNA interaction: HTRF Assay. shares compounds with CXXC DNA block. MLL CXXC-DNA binding, HTRF, biochemical. Potency, µM (top dose mostly 172 µM), usual class: inhibitors. 210 compounds, 30% hits; further: nearly all actives have a fitted effect of over 80% in size
Large screens that a line does not name were inactive (follow-up assays come after a bar, where shown); ! = a repeat was not active. Unless noted, the call rests on the fitted dose curve; in most records, active means well fitted inhibition curve with a large enough effect; inconclusive means small, poorly fitted or top-dose-only effect; inactive means no such curve, though single readings can be large or run the other way.

O=C1c2cccc3cc([N+](=O)[O-])cc(c23)C(=O)N1CCN1CCCC1	CXXC DNA block inconclusive, Menin-MLL FL inh inconclusive
CC1(C)CC(=O)C(C(C2=C(O)CC(C)(C)CC2=O)c2ccc([N+](=O)[O-])cc2)C(=O)C1 (stereo not given)	RGS4 inh inconclusive
CCCCC/C=C\C/C=C\C/C=C\C/C=C\CCCCCC(N)=O	none (no result: ERG Ets-DNA blk, PTAP TSG101 blk, RGS4 inh, CXXC DNA block)
Cc1ccc(C(=O)Nc2ccc(S(=O)(=O)O)c3cc(S(=O)(=O)O)cc(S(=O)(=O)O)c23)cc1NC(=O)c1cccc(NC(=O)Nc2cccc(C(=O)Nc3cc(C(=O)Nc4ccc(S(=O)(=O)O)c5cc(S(=O)(=O)O)cc(S(=O)(=O)O)c45)ccc3C)c2)c1	RGS4 inh inconclusive, CXXC DNA block 7.94µM (no result: ERG Ets-DNA blk, PTAP TSG101 blk) | MLL CXXC FP-Fl 20µM | MLL CXXC FP-TR 22.5µM! | MLL CXXC TRF 4.85µM
COCCCNC(=S)NNC(=S)NCCCOC	RGS4 inh inconclusive (no result: Menin MLL FP TR)
COC(=O)C1=C(C)N(Cc2ccccc2)[C@]23O[C@](C(=O)OC)(C(=O)N2C1c1ccccc1)C(c1ccccc1)C3C(=O)c1ccccc1 (stereo not given in full)	none (no result: ERG Ets-DNA blk, PTAP TSG101 blk, RGS4 inh, CXXC DNA block)
Cc1ccc(-c2c(NC(=O)C(C)C)n(C)c3ccccc3c2=O)cc1	none
CC(C)C1OC2(C)OC(=N)C1(C#N)C(C#N)(C#N)C2c1ccccc1 (stereo not given)	CXXC DNA block 17.8µM, Menin-MLL FL inh inconclusive | MLL CXXC FP-Fl 89.5µM | MLL CXXC FP-TR 44.8µM | MLL CXXC TRF inactive
CCOC(=O)/C(C#N)=C1\SS/C(=C(/C#N)C(=O)OCC)S1	CXXC DNA block 17.8µM, Menin MLL FP TR inconclusive, Menin-MLL FL inh inconclusive (no result: ERG Ets-DNA blk, PTAP TSG101 blk, RGS4 inh) | MLL CXXC FP-Fl 25.2µM | MLL CXXC FP-TR 63.3µM | MLL CXXC TRF 4.85µM
N#C/C(=C\c1ccc(C#N)cc1)C(=O)c1ccccc1	RGS4 inh inconclusive, CXXC DNA block inconclusive
CC1(C)CC(=O)C(C(C2=C(O)CC(C)(C)CC2=O)c2ccc(O)c([N+](=O)[O-])c2)=C(O)C1	RGS4 inh inconclusive, CXXC DNA block 28.2µM | MLL CXXC FP-Fl 17.9µM | MLL CXXC FP-TR 63.3µM | MLL CXXC TRF 7.69µM
COC1[C@@H](OC)C[C@H](C)[C@@H](OC)C2=CC(=O)C=C(NC(=O)/C(C)=C/C=C\[C@H](OC)[C@@H](OC(N)=O)/C(C)=C/[C@@H]1C)C2=O (stereo not given in full)	none (no result: ERG Ets-DNA blk, PTAP TSG101 blk, RGS4 inh, CXXC DNA block)
CC(=O)OCCCN1C(=O)c2cccc3cc(Br)cc(c23)C1=O	none (no result: ERG Ets-DNA blk, PTAP TSG101 blk, RGS4 inh)
CC[C@@]1(O)C(=O)OCc2c1cc1n(c2=O)Cc2cc3c(N)cccc3nc2-1	none (no result: Menin MLL FP TR)
CC#CCN1c2ccccc2[C@]23C[C@@H](C(=O)OC)N(S(=O)(=O)c4ccc([N+](=O)[O-])cc4)C2=NC(C(=O)OC)=C(C(=O)OC)[C@H]13	none (no result: ERG Ets-DNA blk, PTAP TSG101 blk, RGS4 inh, CXXC DNA block)
N#C/C(=C\c1cccs1)C(=O)c1ccccc1	CXXC DNA block inconclusive (no result: Menin MLL FP TR) | MLL CXXC FP-Fl inactive | MLL CXXC FP-TR 113µM | MLL CXXC TRF inactive
CCCN1C(=O)c2ccccc2NC1c1ccc(OC)c(COc2cccc(OC)c2)c1 (stereo not given)	none (no result: ERG Ets-DNA blk, PTAP TSG101 blk, CXXC DNA block, Menin MLL FP TR, Menin-MLL FL inh)
COc1ccc(/C=C2/SC(=S)NC2=O)cc1OCc1ccccc1	CXXC DNA block inconclusive, Menin MLL FP TR inconclusive | MLL CXXC FP-Fl inconclusive | MLL CXXC FP-TR inactive | MLL CXXC TRF inactive
CC[C@@]1(O)C(=O)OCc2c1cc1n(c2=O)Cc2cc3c(CN(C)C)c(O)ccc3nc2-1	PTAP TSG101 blk inconclusive, CXXC DNA block 44.7µM, Menin-MLL FL inh inconclusive | MLL CXXC FP-Fl 31.7µM | MLL CXXC FP-TR inactive | MLL CXXC TRF inactive
COc1cc(/C=C2/SC(=O)NC2=O)ccc1OCc1ccccc1	CXXC DNA block inconclusive, Menin MLL FP TR inconclusive
CCCCCCCCCC(=O)NO	none (no result: ERG Ets-DNA blk, PTAP TSG101 blk, RGS4 inh)
O=C1NN(c2ccccc2)C(=O)/C1=C\c1ccc2c(c1)OCO2	CXXC DNA block inconclusive | MLL CXXC FP-Fl 28.3µM | MLL CXXC FP-TR inconclusive | MLL CXXC TRF inactive
c1ccc(-c2nc(-c3ccccc3)c(NC3CCCCC3)o2)cc1	none (no result: ERG Ets-DNA blk, PTAP TSG101 blk, RGS4 inh, CXXC DNA block)
CCN(CC)CCN1C(=O)c2cccc3cc(N)cc(c23)C1=O	CXXC DNA block 35.5µM, Menin-MLL FL inh inconclusive | MLL CXXC FP-Fl 89.5µM | MLL CXXC FP-TR inconclusive | MLL CXXC TRF inactive
